This note sets out measurements from PubChem BioAssay (NCI).

“And” between values parts separate entries of the source, which are not always exact repeats. Equal values may be shown once. This is part of a sample that, as a whole, favours compounds with a hit. Of some 83,000 tested, about 20% had one in any assay.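 Negative percent growth values reflect cell death: -40 means 40% of the cells present at the start died, and -100 means all died.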 The source made the active and inactive calls. How the source made its calls: active means growth percent below 10; inactive means the rest.

Common to all, as to assay: NCI-60 one-dose screen, 48 h (100 = growth as untreated, 0 = no growth, -100 = all killed)
In one experiment the test system is SK-MEL-2 melanoma. The note with it: 10 µM.
In the next experiment the test system is SN12C renal. The conditions noted are these: 10 µM.
A further experiment deals with UO-31 renal. The note with it: 10 µM.
Another experiment has as its system TK-10 renal.
For another experiment, the system named is ACHN renal. The note with it: 10 µM.
A further experiment deals with A498 renal. The conditions noted are these: 10 µM.
The next experiment has as its system CCRF-CEM leukemia. The conditions noted are these: 10 µM.
The next experiment has as its system MOLT-4 leukemia. The note with it: 10 µM.
A further experiment has as its system CAKI-1 renal. The note with it: 10 µM.

As for `COc1cc2c3cc1Oc1c(OC)c(OC)cc4c1C(Cc1ccc(O)c(c1)Oc1ccc(cc1)CC3N(C)CC2)N(C)CC4` (centres undefined), the growth in the experiment with SK-MEL-2 melanoma is -16% (active); in the experiment on SN12C renal, 16.9% (inactive); in the experiment on UO-31 renal, 2.84% (active); in the experiment on TK-10 renal (10 µM), 4.81% (active); in the experiment on TK-10 renal (100 µM), 96% (inactive) and -100% (active); with ACHN renal, 18.9% (inactive). In addition, the results for the growth in the experiment on A498 renal, with CCRF-CEM leukemia and in the experiment on MOLT-4 leukemia were 21.4% (inactive), 2.18% (active) and -3.59% (active), respectively.

Take `O=C(c1ccc(O)cc1)c1ccc(O)cc1`: the growth is 101% (inactive) with SK-MEL-2 melanoma; 109% (inactive) in the experiment with SN12C renal; 85% (inactive) in the experiment with UO-31 renal; 95% (inactive) with TK-10 renal (10 µM unless noted); 107% (inactive) with ACHN renal; 110% (inactive) in the experiment with CAKI-1 renal. Further, the values for the growth with A498 renal, in the experiment with CCRF-CEM leukemia and in the experiment on MOLT-4 leukemia were 73.9% (inactive), 106% (inactive) and 102% (inactive), respectively.

With `O=C1C=C(Nc2ccc([N+](=O)[O-])cc2)c2ccccc2C1=O`, the growth was -7.97% (active) in the experiment with SK-MEL-2 melanoma; 39.8% (inactive) with SN12C renal; 30% (inactive) in the experiment with UO-31 renal; 80.4% (inactive) in the experiment with TK-10 renal (10 µM unless noted); 45.8% (inactive) in the experiment with ACHN renal; 67.9% (inactive) with CAKI-1 renal. In addition, the growth with A498 renal was 40.6% (inactive); with CCRF-CEM leukemia, 38.9% (inactive); with MOLT-4 leukemia it was 28.5% (inactive).

For the compound `O=[N+]([O-])c1ccc(/C=C/C=C/c2ccccc2)c(Cl)c1`, the growth in the experiment with SK-MEL-2 melanoma was 94.3% (inactive); in the experiment with SN12C renal it was 98.3% (inactive); in the experiment with UO-31 renal, 92.8% (inactive); in the experiment with TK-10 renal (10 µM unless noted), 121% (inactive); in the experiment on ACHN renal it was 100% (inactive); with CAKI-1 renal, 95% (inactive). For the same compound, the results for the growth in the experiment with A498 renal, in the experiment with CCRF-CEM leukemia and in the experiment with MOLT-4 leukemia were 88.9% (inactive), 90.7% (inactive) and 86.4% (inactive), respectively.

Regarding `O=C(/C(=N/O)c1ccccc1)c1ccccc1`, the growth in the experiment with SK-MEL-2 melanoma was 121% (inactive); with SN12C renal, 94.6% (inactive); in the experiment on UO-31 renal, 87.9% (inactive); in the experiment with TK-10 renal (10 µM unless noted), 108% (inactive); with ACHN renal, 106% (inactive); with CAKI-1 renal it was 100% (inactive). For the same compound, the values for the growth in the experiment on A498 renal, with CCRF-CEM leukemia and with MOLT-4 leukemia were 91.5% (inactive), 97.9% (inactive) and 123% (inactive), respectively.

On to `Cc1ccc(CCCC(=O)O)c(C)c1`, for which the growth was 91.1% (inactive) in the experiment with SK-MEL-2 melanoma; 97.9% (inactive) with SN12C renal; 90.9% (inactive) with UO-31 renal; 95% (inactive) in the experiment with TK-10 renal (10 µM unless noted); 98.3% (inactive) in the experiment on ACHN renal; 99.7% (inactive) in the experiment with CAKI-1 renal. For the same compound, the growth in the experiment on A498 renal is 101% (inactive); in the experiment with MOLT-4 leukemia, 98.7% (inactive).

For the compound `CC1(C(=O)O)NC(C(=O)O)Cc2c1[nH]c1ccccc21` (centres undefined), the growth is 93.7% (inactive) with SK-MEL-2 melanoma; 95.8% (inactive) in the experiment on SN12C renal; 79.5% (inactive) with UO-31 renal; 108% (inactive) with TK-10 renal (10 µM unless noted); 102% (inactive) with ACHN renal; 96.5% (inactive) with CAKI-1 renal. Moreover, the growth was 91.8% (inactive) in the experiment on A498 renal, 82.8% (inactive) with CCRF-CEM leukemia and 88.8% (inactive) in the experiment on MOLT-4 leukemia.

For the compound `CC(=Nc1ccccc1)C1=C(O)C(Cc2cccc(F)c2)NC1=O` (centres undefined), the growth in the experiment with SK-MEL-2 melanoma was 13.1% (inactive); in the experiment on SN12C renal, 29.7% (inactive); with UO-31 renal, 35.9% (inactive); with TK-10 renal (10 µM unless noted), 44.4% (inactive); in the experiment on ACHN renal, 26.4% (inactive); with CAKI-1 renal, 37.2% (inactive). Besides, the growth with A498 renal was 0.117% (active); in the experiment on CCRF-CEM leukemia, 6.2% (active); in the experiment with MOLT-4 leukemia it was -12.4% (active).

In the case of `CC(=O)OCCO`, the growth with SK-MEL-2 melanoma is 143% (inactive); with SN12C renal, 98.5% (inactive); in the experiment with UO-31 renal, 90.3% (inactive); with TK-10 renal (10 µM unless noted), 114% (inactive); in the experiment with ACHN renal, 105% (inactive); in the experiment with CAKI-1 renal it was 104% (inactive). Further, the growth in the experiment on A498 renal was 109% (inactive); in the experiment on CCRF-CEM leukemia, 111% (inactive); in the experiment on MOLT-4 leukemia it was 102% (inactive).

For the compound `COc1ccc(-c2cc3c(nn2)-c2ccccc2C3=O)cc1`, the growth in the experiment with SK-MEL-2 melanoma was 65.5% (inactive); with SN12C renal, 72.7% (inactive); with UO-31 renal, 89.7% (inactive); in the experiment on TK-10 renal (10 µM unless noted), 32.1% (inactive); in the experiment with ACHN renal, 73.5% (inactive); in the experiment on CAKI-1 renal it was 28.9% (inactive). In addition, the growth in the experiment with A498 renal was 102% (inactive); in the experiment with CCRF-CEM leukemia, 28.6% (inactive); with MOLT-4 leukemia, 57.1% (inactive).

`COC(=O)c1ccc(NC(=O)CCl)cc1`: the growth with SK-MEL-2 melanoma was 66% (inactive); in the experiment with SN12C renal it was 76.6% (inactive); with UO-31 renal it was 107% (inactive); with TK-10 renal (10 µM unless noted) it was 88% (inactive); in the experiment with ACHN renal, 85.7% (inactive); with CAKI-1 renal, 83.9% (inactive). In addition, the growth in the experiment with A498 renal is 97.4% (inactive); in the experiment with MOLT-4 leukemia, 72.7% (inactive).

As for `C=C[Si](OC(C)=O)(OC(C)=O)OC(C)=O`, the growth was 109% (inactive) in the experiment with SK-MEL-2 melanoma; 110% (inactive) in the experiment with SN12C renal; 79.3% (inactive) with UO-31 renal; 105% (inactive) in the experiment with TK-10 renal (10 µM unless noted); 97.3% (inactive) in the experiment on ACHN renal; 96.4% (inactive) in the experiment with CAKI-1 renal. Further, the results for the growth in the experiment on A498 renal, with CCRF-CEM leukemia and in the experiment on MOLT-4 leukemia were 94.2% (inactive), 88% (inactive) and 98.3% (inactive), respectively.

For the compound `c1ccc2c(c1)Sc1ccccc1S2`, the growth is 112% (inactive) with SK-MEL-2 melanoma; 93.2% (inactive) in the experiment with SN12C renal; 98.9% (inactive) with UO-31 renal; 99.4% (inactive) with TK-10 renal (10 µM unless noted); 109% (inactive) with ACHN renal; 103% (inactive) with CAKI-1 renal. The growth was 94.3% (inactive) in the experiment on A498 renal, 97.3% (inactive) with CCRF-CEM leukemia and 111% (inactive) with MOLT-4 leukemia.

With `NCCCN`, the growth was 122% (inactive) with SK-MEL-2 melanoma; 101% (inactive) in the experiment with SN12C renal; 92.6% (inactive) in the experiment on UO-31 renal; 107% (inactive) in the experiment with TK-10 renal (10 µM unless noted); 103% (inactive) in the experiment with ACHN renal; 98.3% (inactive) with CAKI-1 renal. The results for the growth in the experiment on A498 renal, in the experiment with CCRF-CEM leukemia and in the experiment on MOLT-4 leukemia were 114% (inactive), 101% (inactive) and 112% (inactive), respectively.
